# Test results reported in PubChem BioAssay AID1851 (National Center for Advancing Translational Sciences (NCATS), 2009).
# The whole screen tested about 16,000 compounds, of which about 5,700 (36%) were called active. Not shown: some 24% with an inconclusive outcome. Some of the results follow. Unmarked numbers belong to inactive results. Calls follow the shape of the dose curve; as a rule, active = well fitted curve in the direction sought with a large enough effect; inconclusive = small, poorly fitted or top-dose-only effect, or effect the other way; inactive = no such curve, though single readings can be large or run the other way.
# Biological target: Cytochrome P450 1A2 (Homo sapiens) (UniProt P05177)
# Assay: Cytochrome panel assay with activity outcomes
# Conditions: recombinant CYP, pro-luciferin dealkylation, luminescence, p450-cyp1a2; series mostly up to 57.1 µM
# % is scaled to controls: 0 for no effect and ±100 for the full control effect.
# Sequence of Cytochrome P450 1A2 (Homo sapiens) (P05177 whole entry, looked up): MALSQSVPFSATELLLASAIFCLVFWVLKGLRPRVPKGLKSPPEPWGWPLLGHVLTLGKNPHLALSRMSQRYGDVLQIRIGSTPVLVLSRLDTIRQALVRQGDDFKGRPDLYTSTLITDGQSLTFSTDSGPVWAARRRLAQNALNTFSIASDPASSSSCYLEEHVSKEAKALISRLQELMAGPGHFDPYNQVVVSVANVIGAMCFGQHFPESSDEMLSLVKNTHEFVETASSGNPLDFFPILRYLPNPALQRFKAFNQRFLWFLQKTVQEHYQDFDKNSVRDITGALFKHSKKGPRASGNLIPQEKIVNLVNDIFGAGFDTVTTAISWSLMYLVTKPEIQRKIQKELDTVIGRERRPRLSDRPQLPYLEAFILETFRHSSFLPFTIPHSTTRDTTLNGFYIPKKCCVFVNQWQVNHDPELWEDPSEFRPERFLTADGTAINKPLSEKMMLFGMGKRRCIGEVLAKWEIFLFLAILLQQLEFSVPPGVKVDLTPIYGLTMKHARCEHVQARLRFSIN
SMILES,AC50,"activity, negative = inhibition"
CN(C)c1ncc2nc(-c3cc(F)cc(F)c3)c(=O)n(CCc3ccccc3)c2n1,inactive,
FC(F)(F)c1nnc2c(Sc3ccc(Cl)cc3)nc3ccccc3n12,0.1 µM (active),
CC(C)NC(=O)c1ccc(-c2cccc(C(F)(F)F)c2)o1,0.398 µM (active),
O=CN[C@@H](Cc1cnc[nH]1)C(=O)O,,-8.82% [at 11.4 µM]
Cc1ccc(-c2cc(C(=O)NCc3ccco3)c3ccccc3n2)s1,6.31 µM (active),
c1cncc(CNc2cc(-c3ccoc3)ncn2)c1,3.16 µM (active),
CCC(CC)C(=O)Nc1ccc(C)c(O)c1,12.6 µM (active),
CC(C)OCCCn1c(=S)[nH]c2ncccc2c1=O,2.51 µM (active),
COc1cc(C2C(C#N)=C(N)N(Nc3ccccc3)C3=C2C(=O)CC(C)(C)C3)ccc1OCc1cccc(F)c1 (stereo not given),inactive,
COC(=O)C1(C)C=C2C(=C(c3ccccc3)C(=O)C2C)CN1 (stereo not given),15.8 µM (active),
Cc1ccc(CNC(=O)C2CCC(=O)N2C2CCCCC2)cc1 (stereo not given),inactive,
COc1ccc(Cc2n[nH]c(=O)c3ccccc23)cc1OC,inactive,
CCCS(=O)(=O)N1CCCC(C(=O)NCCN2CCOCC2)C1 (stereo not given),inactive,
O=C(O)CC/C=C\CC[C@H]1[C@@H](N2CCCCC2)[C@@H](O)C[C@@H]1OCc1ccc(-c2ccccc2)cc1,inactive,
O=c1cc(-c2ccccc2)oc2cc(O)c(O)c(O)c12,0.501 µM (active),
CC(C)(C)NC[C@H](O)c1cc(O)cc(O)c1,inactive,
Cc1cc(NC(=O)c2ccc(S(=O)(=O)N(C)C)cc2)n(-c2ccccn2)n1,inactive,
CCOC(=O)COc1c(OC)cc(Cl)cc1C1Nc2ccccc2C(=O)N1c1cccc(C)c1 (stereo not given),inactive,
COc1ccc(C(=O)Nc2ccc(C(=O)OCC(=O)c3ccccc3)cc2)cc1,inactive,
Cc1ccc(N=Nc2c(=O)[nH]n3c(C)cc(C)nc23)cc1,12.6 µM (active),

SMILES,AC50,"activity, negative = inhibition"
FC(F)(F)c1nc2ccccc2nc1N/N=C\c1ccccc1,0.562 µM (active),
COc1ncc2ncc(=O)n(C3CC3)c2n1,10 µM (active),
Cc1ccc(-c2nn3c(C)nnc3c3ccccc23)cc1S(=O)(=O)NCc1ccccc1,inactive,
COc1ccc2c(C=Nc3c(C)n(C)n(-c4ccccc4)c3=O)c(O)n(Cc3ccco3)c(=O)c2c1,inactive,
Cn1cc(-c2nc3cncnc3n(-c3ccccc3)c2=O)c2ccccc21,1.58 µM (active),
CC(=O)NC(CCS(C)(=O)=O)C(=O)Nc1c(F)cccc1F (stereo not given),inactive,
Cn1c(=O)c2cc(S(=O)(=O)NCCC(=O)NCc3ccccc3Cl)ccc2n(C)c1=O,inactive,
CC(C)(C)NC[C@H](O)COc1cccc2[nH]c(=O)[nH]c12,inactive,
CNc1ncnc2ccc(-c3ccccc3CN(C)C)cc12,3.16 µM (active),
COc1ccc(CNc2ncnc3ccc(-c4c(C)noc4C)cc23)c(OC)c1,15.8 µM (active),
CCCCCCCCCCCCCCCCCCNC(=O)OC[C@@H](COP(=O)([O-])OCC[n+]1ccsc1)OC,inactive,
O=C1NC(c2ccc(Br)cc2)Nc2sc3c(c21)CCC3 (stereo not given),2.51 µM (active),
Nc1nc2ncc(CNc3ccc(C(=O)N[C@@H](CCC(=O)O)C(=O)O)cc3)nc2c(=O)[nH]1,,-5.34% [at 25.6 µM]
CC(C)=CCC/C(C)=C/CO/N=C1/C[C@@H](O)[C@@H](O)[C@@H]2[C@@H]3C(=O)N(Cc4ccc5c(c4)OCO5)C(=O)[C@H]3CC[C@@H]12,,-3.81% [at 11.4 µM]
C=CC[C@@H]1C=C[C@@H](O/N=C\C[C@@H]2C=C[C@H](OC(C)=O)[C@H](COC(C)=O)O2)[C@@H](CO)O1,,-8.91% [at 11.4 µM]
CCOC(=O)C1=C(O)C(=O)N(Cc2ccccc2)C1,1 µM (active),
COc1ccc2cc1Oc1ccc(cc1)C[C@@H]1c3c(cc(OC)c4c3Oc3cc5c(cc3O4)CCN[C@H]5C2)CCN1C,,-14.6% [at 11.4 µM]
Cn1c(=O)n(C)c2cc(S(=O)(=O)O)ccc21,inactive,
COc1cccc(-c2ccc3ncnc(NCCNC(C)=O)c3c2)c1,3.16 µM (active),
Cc1nc2ccccc2n1CC(=O)N/N=C\C=C\c1ccccc1,5.01 µM (active),

SMILES,AC50,"activity, negative = inhibition"
COc1ccc(-c2nc3cnc(OC)nc3n(C)c2=O)cc1,2.51 µM (active),
C/C(=N/S(=O)(=O)c1ccc(Cl)c(Cl)c1)OCC(C)(C)C,,-4.08% [at 11.4 µM]
CC(C)n1nnnc1SCC(=O)NCCc1ccccc1,12.6 µM (active),
C/C(=N/Nc1ccc2ccccc2n1)c1ccccc1O,1.58 µM (active),
Cc1cccc(C)c1NC(=O)N1CCC(N2CCCCC2)CC1,inactive,
C#CCCCO/N=C1/C[C@@H](O)[C@@H](O)[C@@H]2[C@H]3C(=O)N(c4ccc(F)cc4F)C(=O)[C@@H]3CC[C@@H]12,,5.29% [at 11.4 µM]
Cc1cccc(NC(=O)CSc2nc3nc(C)cc(C)c3c(=O)[nH]2)c1,2 µM (active),
Nc1nc(Br)c2c(F)cccc2c1-c1ccc(Cl)cc1,3.55 µM (active),
CCc1c(C)c(C#N)c2nc3ccccc3n2c1N1CCN(c2cc(C)ccn2)CC1,inactive,
Cc1cccc(C(=O)NC2CCN(C(=O)N3CCOCC3)CC2)c1,inactive,
NS(=O)(=O)c1cc2c(cc1Cl)=NC(CCC(=O)O)=NS=2(=O)O,,4.98% [at 11.4 µM]
C[C@H](NCCc1ccc(O)cc1)[C@@H](O)c1ccc(O)cc1,inactive,
O=C(c1ccncc1)N1CCC[C@@]2(CCN(c3ccccc3)C2)C1,inactive,
O=C1[C@H]2[C@H]3[C@H](O)[C@H](O)C/C(=N/OC[C@@H](O)COCc4ccco4)[C@@H]3CC[C@@H]2C(=O)N1Cc1ccccc1,,11.1% [at 11.4 µM]
O=C(c1cccc(F)c1)N1CCC2(CCCN(c3ccc(-c4ccccc4)cc3)C2)CC1,15.8 µM (active),
CN1CCN(c2ncc3nc(-c4cc(F)cc(F)c4)c(=O)n(C4CC4)c3n2)CC1,15.8 µM (active),
Clc1ccc2c(c1)C(c1cccs1)=NNC(c1cccnc1)=N2,3.16 µM (active),
COc1ccc(-n2c(=O)cnc3cnc(N4CCNCC4)nc32)cc1,12.6 µM (active),
CC(C)Cn1cnc2c(Sc3c([N+](=O)[O-])ncn3C)nc(N)nc21,,8.13% [at 2.29 µM]
O=C(COc1ccc(Cl)cc1)N(Cc1ccccc1)c1ccccn1,2.24 µM (active),
